Screening data (PubChem BioAssay)
An excerpt weighted towards active compounds, which were near 6.7% of everything screened.
C diff HTS – C. difficile growth inhibitors, primary screen, HTS; Clostridium difficile clinical isolate growth, OD600, 24 h; active compounds read low; growth activity, negative = inhibition, % at 16 µg/mL (by protocol); 86,000 compounds, 0.25% hits; AID 1259249, 2017;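 active = mean growth activity at or below -80% and every replicate also at or below -80%; inconclusive = mean at or below -80% but some replicate above -80%; inactive = mean growth activity above -80%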;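 note: 0% = DMSO wells and -100% = levofloxacin 16 µg/mL wells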
T cruzi growth-1 – T. cruzi intracellular proliferation inhibitors, primary screen, cell-based, beta-gal Tulahuen parasites, NIH3T3 host, luminescence | AID 624255, 2012 | inhibition, % at 8.34 µM | T. cruzi beta-gal in NIH3T3, GalScreen luminescence, 90 h | 77,000 compounds, 5.9% hits;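 active = mean inhibition above about 93%, with at least 55% of replicates each passing it, limit read from the data, passing the limit was not always enough; inconclusive = only one of those two conditions holds; inactive = neither condition holds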
Pf Dd2 inh – P. falciparum Dd2 growth inhibitors, primary screen, SYBR Green fluorescence, single dose replicates; 72 h; active compounds read low; activity change, % at 10 µM; 94,000 compounds, 2.3% hits; AID 1159554, 2015; in the data active = activity change below about -80%; inconclusive = no clear call, values can overlap the other calls
T cruzi growth-2 – T. cruzi intracellular proliferation inhibitors, confirmation, cell-based, NIH3T3 host, beta-gal parasite, luminescence, cherry-pick; shares compounds with T cruzi growth-1; T. cruzi beta-gal in NIH3T3, GalScreen luminescence, 90 h; inhibition, % at 8.35 µM; 5,600 compounds, 72% hits;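 active = mean replicate inhibition above about 95% and at least 55% of replicates individually reaching it, limit read from the data; inconclusive = only one of the two criteria is met; inactive = neither criterion is met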
T cruzi growth-3 – inhibitors of intracellular T. cruzi replication, confirmation, NIH3T3 host cells, beta-gal parasites, cherry-pick, set 2. shares compounds with T cruzi growth-1. inhibition, % at 2.09 µM. T. cruzi beta-gal in NIH3T3, GalScreen luminescence, 90 h. 5,600 compounds, 21% hits;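 active = mean inhibition above about 95%, with at least 55% of replicates also reaching it, limit read from the data; inconclusive = meets just one of the two conditions; inactive = meets neither condition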;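 note: plate controls were neutral control median for no effect and positive control median for full effect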
3T3 cytotox – cytotoxicity in mouse NIH/3T3 fibroblasts, confirmation, cytotoxicity control for T. cruzi proliferation inhibitor project, cell-based, cherry-pick, single point; shares compounds with T cruzi growth-1; NIH/3T3 viability, CellTiter-Glo ATP luminescence, 90 h; cytotoxicity (signal decrease), % at 8.35 µM; 5,600 compounds, 14% hits; AID 651742, 2012;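 active = mean signal decrease across replicates above about 35% based on untreated-well scatter, with enough replicates individually passing, limit read from the data; inconclusive = no rule stated though some were filed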;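 note: 0% = median of neutral control wells and 100% = median of positive control wells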
3T3 cytotox 2 – NIH/3T3 fibroblast cytotoxicity, confirmation, cytotoxicity control, cell-based, cherry-pick, single point, set 2 | shares compounds with T cruzi growth-1 | NIH/3T3 viability, CellTiter-Glo ATP luminescence, 90 h | inhibition, % at 24.9 µM | 5,600 compounds, 56% hits | AID 651744, 2012;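 active = mean loss of cell viability signal at or above a set limit, and enough replicates individually reaching it; inconclusive = meets only the mean limit or only the replicate share; inactive = meets neither condition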;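 note: 0% = median of neutral control wells and 100% = median of positive control wells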
* = called active by the depositor; ? = inconclusive; / = not tested or not shown.

SMILES | C diff HTS | T cruzi growth-1 | Pf Dd2 inh | T cruzi growth-2 | T cruzi growth-3 | 3T3 cytotox | 3T3 cytotox 2
CO[C@@H]1CN(C)C(=O)c2ccc(NS(=O)(=O)c3ccccc3)cc2OC[C@H](C)N(Cc2cccnc2)C[C@@H]1C | 1 | 13 | -50 | / | / | / | /
O=C(Nc1ccc(Cl)cc1)N[C@@H]1CC[C@H](CCn2cc(-c3ccccc3F)nn2)O[C@@H]1CO | -12 | 102* | -64 | 98* | 53 | 4 | ?
C[C@@H]1CN([C@@H](C)CO)C(=O)c2cc(NC(=O)Nc3ccccc3)ccc2O[C@@H](C)CCCCO[C@@H]1CN(C)Cc1ccc2c(c1)OCO2 | 5 | 97* | ? | 101* | 37 | 42* | 34*
Cc1ccccc1S(=O)(=O)N1CCCCN2[C@H](CO)[C@@H](c3ccc(-c4cncnc4)cc3)[C@H]2C1 | 2 | 73 | -24 | / | / | / | /
COc1cccc(C#Cc2ccc3c(c2)[C@H]2[C@H](CCN2S(=O)(=O)c2cccc(OC)c2)[C@H](CO)N3)c1 | 73 | / | -48 | / | / | / | /
N#C[C@H]1[C@@H](c2ccc(C#CC3CCCCC3)cc2)[C@@H](CO)N1C(=O)Nc1ccc(F)cc1 | 67 | / | -3 | / | / | / | /
COc1ccccc1CNC(=O)C[C@H]1CC[C@@H]2[C@H](COC[C@H](O)CN2C(=O)Nc2ccc(Cl)cc2)O1 | / | 76 | 7 | / | / | / | /
C[C@H]1CN([C@@H](C)CO)S(=O)(=O)c2ccc(-c3cccc(F)c3)cc2O[C@@H]1CN(C)C(=O)Nc1cc(F)ccc1F | 10 | 112* | -27 | 106* | 78 | 43* | 86*
Cc1cccc(-c2ccc([C@@H]3[C@@H](CO)N4CCCCN(S(=O)(=O)c5cccc(C)c5)C[C@H]34)cc2)c1 | -7 | 90 | -35 | / | / | / | /
O=C(CN1CCOCC1)N1CCCCN2[C@H](CO)[C@@H](c3ccc(/C=C/c4ccccc4)cc3)[C@H]2C1 | -2 | 10 | -6 | / | / | / | /
O=C(NCC[C@H]1CC[C@H](NC(=O)C2CCCC2)[C@H](CO)O1)c1ccc(F)cc1 | 2 | / | 6 | / | / | / | /
C[C@@H]1CN([C@@H](C)CO)S(=O)(=O)c2ccc(C3=CCCCC3)cc2O[C@H]1CN(C)C(=O)Cc1ccccc1 | -9 | ? | -43 | 105* | 41 | 53* | 52*
C[C@@H]1CN([C@@H](C)CO)S(=O)(=O)c2ccc(C3=CCCC3)cc2O[C@@H]1CN(C)S(=O)(=O)c1ccc(F)cc1 | 5 | 119* | -13 | 106* | 75 | 29 | 31*
OC[C@H]1[C@H](c2ccc(-c3ccc(F)cc3)cc2)[C@@H]2CN(Cc3cccnc3)CCCCN12 | -2 | 110* | -66 | 114* | 91 | 17 | 103*
COCC(=O)N(C)C[C@H]1Oc2cc(C3=CCCCC3)ccc2S(=O)(=O)N([C@@H](C)CO)C[C@H]1C | -5 | 20 | 42 | / | / | / | /
CN1C(=O)c2cc(NC(=O)c3ccc(F)cc3)ccc2OC[C@H]2O[C@H](CC(=O)N3CCOCC3)CC[C@H]21 | -5 | 14 | -6 | / | / | / | /
C[C@H](CO)N1C[C@H](C)[C@@H](CN(C)Cc2ccncc2)Oc2c(NC(=O)Nc3ccc4c(c3)OCO4)cccc2C1=O | 3 | 54 | 0 | / | / | / | /
Cn1cnc(S(=O)(=O)N[C@H]2C=C[C@@H](CC(=O)N3CCN(c4ccccc4)CC3)O[C@@H]2CO)c1 | 7 | 4 | 1 | / | / | / | /
C[C@@H]1CN([C@@H](C)CO)S(=O)(=O)c2ccc(C3=CCCC3)cc2O[C@H]1CN(C)Cc1ccccc1F | 13 | 121* | -27 | 101* | 105* | 30 | 104*
C[C@@H]1CN([C@H](C)CO)C(=O)Cc2cc(NC(=O)Nc3cccc4ccccc34)ccc2O[C@H]1CN(C)C | 1 | / | 11 | / | / | / | /
